Results reported in PubChem BioAssay (EPA / NIEHS).
Records with an inconclusive call do not appear. Active and inactive are the calls of the source. Rule for the calls: active = hit-call score of the fitted dose curve at least 0.9, where 1 is the maximum; inconclusive = response in the unintended direction; inactive = score below 0.9.

biological target: chicken Estrogen Receptor (ESR1), ESR1 (gene 396099) (UniProt P06212); assay: ATG_chERa_XSP1: Attagene TRANS-FACTORIAL Multi-Species (XSP1) HepG2 Assay for chicken Estrogen Receptor (ESR1) (AID 2283779)
Sequence (P06212 whole entry, looked up): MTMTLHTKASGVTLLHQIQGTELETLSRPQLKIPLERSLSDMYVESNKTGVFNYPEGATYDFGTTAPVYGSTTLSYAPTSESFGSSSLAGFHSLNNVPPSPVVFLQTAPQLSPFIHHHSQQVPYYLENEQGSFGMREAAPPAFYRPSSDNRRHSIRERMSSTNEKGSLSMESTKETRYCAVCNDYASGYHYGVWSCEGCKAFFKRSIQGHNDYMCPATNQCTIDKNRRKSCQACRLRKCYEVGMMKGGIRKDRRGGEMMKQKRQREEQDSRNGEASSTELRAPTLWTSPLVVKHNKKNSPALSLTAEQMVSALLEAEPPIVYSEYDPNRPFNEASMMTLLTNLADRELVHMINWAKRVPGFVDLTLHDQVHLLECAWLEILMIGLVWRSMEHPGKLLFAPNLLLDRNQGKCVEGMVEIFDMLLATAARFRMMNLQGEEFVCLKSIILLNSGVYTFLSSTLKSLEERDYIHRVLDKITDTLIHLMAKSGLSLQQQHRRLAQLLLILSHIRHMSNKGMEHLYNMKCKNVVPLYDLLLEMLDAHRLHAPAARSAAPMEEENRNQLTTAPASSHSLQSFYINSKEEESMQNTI
Method: ATG_XSP1_multi-species_TRANS is a cell-based, multiplexed assay created by modifying the existing Attagene TRANS-FACTORIAL system to include a panel of nuclear receptors from some or all the following species: human (Homo sapiens), mouse (Mus musculus), frog (Xenopus laevis), zebrafish (Danio rerio), chicken (Gallus gallus), and turtle (Chrysemys picta). The ECOTOX-FACTORIAL format uses HepG2, a human liver cell line, with measurements taken at 24 hours after chemical dosing in a 24-well plate. Xsp1 included 3 nM 6-alpha-fluorotestosterone to partially stimulate the androgen receptor.ATG_chERa_XSP1 is one of 29 assay components measured or calculated from the ATG_XSP1_multi-species_TRANS assay. It is designed to make measurements of mRNA induction, a form of inducible reporter, as detected with fluorescence intensity signals by Reverse transcription polymerase chain reaction (RT-PCR) and Capillary electrophoresis technology.The assay endpoint ATG_chERa_XSP1 was analyzed in the positive analysis fitting direction relative to DMSO as the negative control and baseline of activity. Using a type of inducible reporter, measures of mRNA for gain-of-signal activity can be used to understand the reporter gene at the transcription factor-level as they relate to the gene ER. Furthermore, this assay endpoint can be referred to as a primary readout, because this assay has produced multiple assay endpoints where this one serves a reporter gene function. To generalize the intended target to other relatable targets, this assay endpoint is annotated to the nuclear receptor intended target family, where the subfamily is steroidal.
Human liver HepG2 cells are transiently transfected with multiple reporter transcription units (MRTUs) in 6-well plates using FuGene 6 reagent (Roche; 3 ml FuGene/1 mg DNA). The MRTU constructs are regulated by a cis-regulating element (promoter). […] A major difference between the CIS and TRANS system is that in CIS activities of endogenous TFs are measured, whereas the TRANS assay evaluates changes in activities of exogenous, chimeric NR-Gal4 proteins. […] At the end of 24 hour incubation, total RNA was isolated using TriZol reagent (Invitrogen). The isolated RNA is then reverse-transcribed using oligo(dT) primer and Mo-MLV reverse transcriptase (Invitrogen) with DNAse I (Ambion) treatment for 30 min. The one-tenth of the produced cDNA was amplified by PCR using Taq DNA polymerase (Invitrogen) and two reporter sequence-specific primers. The PCR products were fluorescently labeled by primer extension with 6-arboxyfluorescein (6-FAM) 5'-labeled reporter sequence-specific primer (2 min at 95 C, 20 s at 68 C and 10 min at 72 C) and these products were digested with 5U of HpaI (New England Biolabs) for 2h at 37 C. The fragments were purified using Qiaquick PCR columns (Qiagen), analyzed on an ABI 3130xL genetic analyzer (Applied Biosystems) with peak positions identified by using a set of X-rhodamine (ROX)-labeled MapMarker1000 molecular weight standards (BioVentures). The raw capillary electrophoresis data was processed using Attagraph software (Attagene).

SMILES | AC50 | outcome
CCCCOC(=O)c1ccccc1C(=O)OCCCC | 26.7 µM (active) | –
CON(C)C(=O)Nc1ccc(Cl)c(Cl)c1 | 27.3 µM (active) | –
CCCN(CCC)c1c([N+](=O)[O-])cc(S(N)(=O)=O)cc1[N+](=O)[O-] | 16.2 µM (active) | –
COc1ccc(C(c2ccc(OC)cc2)C(Cl)(Cl)Cl)cc1 | 1.97 µM (active) | –
CC(C)(C)c1ccc(CSc2cnn(C(C)(C)C)c(=O)c2Cl)cc1 | – | inactive
OC(c1ccc(Cl)cc1)(c1cncnc1)c1ccccc1Cl (stereo not drawn) | 2.36 µM (active) | –
CC(C)Oc1cc(-n2nc(C(C)(C)C)oc2=O)c(Cl)cc1Cl | 27.2 µM (active) | –
CCCCC(CC)COC(=O)c1ccccc1C(=O)OCC(CC)CCCC (stereo not drawn) | – | inactive
CO/C=C(/C(=O)OC)c1ccccc1Oc1cc(Oc2ccccc2C#N)ncn1 | – | inactive
COP(=S)(OC)Oc1nc(Cl)c(Cl)cc1Cl | 27.8 µM (active) | –
CCCC1COC(Cn2cncn2)(c2ccc(Cl)cc2Cl)O1 (stereo not drawn) | – | inactive
C#CCOS(=O)OC1CCCCC1Oc1ccc(C(C)(C)C)cc1 (stereo not drawn) | 26.8 µM (active) | –
C=CC1(C)OC(=O)N(c2cc(Cl)cc(Cl)c2)C1=O (stereo not drawn) | 59.9 µM (active) | –
